For eight compounds, Percent Effect results are on record in ChEMBL document CHEMBL3988442, “University of Dundee, Small-Polar-MMV Screening Library” (2021).

Holding throughout (parameters): scale not given: direction of the effect not stated beside the values
The target of experiment [1] is Protein translocase subunit SecA (Escherichia coli (strain K12)) (UniProt P10408). The experiment is described as follows: Assay to Identify E. coli SecA ATPase Inhibitors. The format is functional. To be noted: 30 µM.
Experiment [2] deals with T1, Ubiquitin-activating enzyme e1, putative (Leishmania donovani (strain BPK282A1)) (UniProt E9BSI1).
T1 sequence (whole entry): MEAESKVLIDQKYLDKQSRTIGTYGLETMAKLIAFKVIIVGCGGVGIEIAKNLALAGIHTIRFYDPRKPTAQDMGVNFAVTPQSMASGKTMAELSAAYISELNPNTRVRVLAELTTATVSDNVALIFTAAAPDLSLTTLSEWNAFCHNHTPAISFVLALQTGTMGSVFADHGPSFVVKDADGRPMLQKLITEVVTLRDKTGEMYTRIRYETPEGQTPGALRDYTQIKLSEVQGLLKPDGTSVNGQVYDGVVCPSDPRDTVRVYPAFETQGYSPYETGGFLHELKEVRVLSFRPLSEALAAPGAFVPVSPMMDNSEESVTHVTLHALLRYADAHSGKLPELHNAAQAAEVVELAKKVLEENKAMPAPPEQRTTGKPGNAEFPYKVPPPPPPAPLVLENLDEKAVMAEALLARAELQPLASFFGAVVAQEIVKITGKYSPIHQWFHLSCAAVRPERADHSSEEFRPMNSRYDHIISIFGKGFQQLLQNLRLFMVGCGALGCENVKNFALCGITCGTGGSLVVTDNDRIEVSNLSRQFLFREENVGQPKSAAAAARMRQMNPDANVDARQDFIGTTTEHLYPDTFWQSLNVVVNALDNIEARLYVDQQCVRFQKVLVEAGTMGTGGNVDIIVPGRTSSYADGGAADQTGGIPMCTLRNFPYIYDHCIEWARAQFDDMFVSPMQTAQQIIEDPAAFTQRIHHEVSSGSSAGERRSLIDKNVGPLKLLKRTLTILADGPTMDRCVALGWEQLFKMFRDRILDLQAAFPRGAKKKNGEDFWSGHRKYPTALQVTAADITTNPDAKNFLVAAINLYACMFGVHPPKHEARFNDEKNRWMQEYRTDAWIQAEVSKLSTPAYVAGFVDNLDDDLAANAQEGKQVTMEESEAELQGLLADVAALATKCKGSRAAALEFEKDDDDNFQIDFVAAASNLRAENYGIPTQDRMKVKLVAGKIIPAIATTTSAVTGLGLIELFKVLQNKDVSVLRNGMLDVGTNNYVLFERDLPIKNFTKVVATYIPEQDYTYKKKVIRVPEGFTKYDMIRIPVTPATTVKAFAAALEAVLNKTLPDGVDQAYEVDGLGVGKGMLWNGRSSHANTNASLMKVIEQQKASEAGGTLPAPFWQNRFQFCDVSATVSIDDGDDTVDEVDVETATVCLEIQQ
As to the kind of experiment: Leishmania donovani Ubiquitin Activating Enzyme (LdE1). The format is functional. As to conditions: 30 µM.

The target in experiment [3] is AMP-activated protein kinase, AMPK (Homo sapiens) (UniProt P54646+O43741+P54619+Q9UGJ0+Q9Y478+Q13131+Q9UGI9). As to the kind of experiment: AMP-dependent Kinase enzyme assay. An in vitro enzyme assay that detects ADP turnover that is directly proportional to AMPK activity. This uses naive AMPK that is activated during the assay with MK-8722. The format is functional. As to conditions: 30 µM.

The target of experiment [4] is Sialic acid-binding Ig-like lectin 9 (Homo sapiens) (UniProt Q9Y336). The experiment is described as follows: Hs-Siglec9 ALPHAscreen SOP 20170721. To be noted: 10 µM. (In general: Alpha assays give light when donor and acceptor beads are brought close together.)
In the next experiment the test system is Trypanosoma cruzi. As to the kind of experiment: Trypanosoma cruzi phosphomannomutase and mannose-1-phosphate guanylyltransferase assay. The format is functional. To be noted: 10 µM.
Experiment [5] deals with T2, Arginase-2, mitochondrial (Homo sapiens) (UniProt P78540).
T2 sequence (whole entry): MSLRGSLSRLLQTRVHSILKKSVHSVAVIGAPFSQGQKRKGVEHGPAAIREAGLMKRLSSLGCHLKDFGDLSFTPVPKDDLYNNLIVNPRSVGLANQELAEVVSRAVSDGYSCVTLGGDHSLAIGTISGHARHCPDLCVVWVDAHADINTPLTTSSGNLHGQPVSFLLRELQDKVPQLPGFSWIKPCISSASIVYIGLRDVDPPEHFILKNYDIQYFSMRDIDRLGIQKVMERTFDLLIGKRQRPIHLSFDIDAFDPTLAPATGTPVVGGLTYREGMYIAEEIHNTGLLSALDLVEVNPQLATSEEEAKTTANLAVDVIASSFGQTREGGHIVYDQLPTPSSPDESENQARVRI
As to the kind of experiment: in vitro enzyme assay to detect the production of urea directly proportional to the activity of Arginase II. Note: in the data most compounds retested in dose-response had high values. The format is functional. To be noted: 33.3 µM.

In experiment [6] the target is T3, Proteasome subunit beta (Trypanosoma cruzi) (UniProt O96673).
T3 sequence (whole entry): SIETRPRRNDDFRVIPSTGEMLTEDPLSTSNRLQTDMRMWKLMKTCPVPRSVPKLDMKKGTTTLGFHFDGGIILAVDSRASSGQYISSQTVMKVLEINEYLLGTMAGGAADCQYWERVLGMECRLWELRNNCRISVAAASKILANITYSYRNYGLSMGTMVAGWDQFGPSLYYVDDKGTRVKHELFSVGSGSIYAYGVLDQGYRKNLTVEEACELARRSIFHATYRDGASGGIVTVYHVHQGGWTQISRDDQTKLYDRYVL
The experiment is described as follows: Trypanosoma cruzi proteasome chymotrypsin-like activity (TcProtChymo) assay. Note: in the data most compounds retested in dose-response had high values. The format is functional. To be noted: 9.37 µM.

For the next experiment, the species on record is Homo sapiens. The experiment is described as follows: To identify inhibition of the IFN signalling (Jak-Stat) pathway via expression of an eGFP reporter gene under the control of an IFN-stimulated response element (ISRE) containing MxA promoter. The format is functional. To be noted: 30 µM. (In general: Reporter assays use an easily measured gene product as a stand-in for the process of interest.)

The target in experiment [7] is T4, Tyrosyl-tRNA synthetase, putative (Trypanosoma cruzi (strain CL Brener)) (UniProt Q4DSP6).
T4 sequence (whole entry): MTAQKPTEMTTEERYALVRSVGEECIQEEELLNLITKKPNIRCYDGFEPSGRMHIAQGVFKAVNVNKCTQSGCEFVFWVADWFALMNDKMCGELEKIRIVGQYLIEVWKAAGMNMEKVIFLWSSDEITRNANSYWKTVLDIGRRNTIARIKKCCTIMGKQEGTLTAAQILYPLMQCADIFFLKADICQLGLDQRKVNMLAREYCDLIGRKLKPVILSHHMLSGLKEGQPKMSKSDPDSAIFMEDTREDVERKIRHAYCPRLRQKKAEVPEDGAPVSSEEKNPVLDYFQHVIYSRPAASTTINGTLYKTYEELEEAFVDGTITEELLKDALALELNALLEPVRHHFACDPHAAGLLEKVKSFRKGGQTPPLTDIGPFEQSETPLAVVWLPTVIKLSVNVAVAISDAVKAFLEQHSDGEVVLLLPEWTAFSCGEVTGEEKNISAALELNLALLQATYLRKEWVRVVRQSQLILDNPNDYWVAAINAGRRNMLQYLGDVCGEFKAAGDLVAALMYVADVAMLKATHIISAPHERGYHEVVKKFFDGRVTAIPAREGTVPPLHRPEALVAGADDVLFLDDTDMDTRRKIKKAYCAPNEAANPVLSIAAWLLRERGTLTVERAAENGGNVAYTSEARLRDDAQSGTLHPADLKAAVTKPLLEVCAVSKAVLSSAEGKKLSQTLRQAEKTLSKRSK
The experiment is described as follows: Trypanosoma cruzi tyrosyl tRNA synthetase (TcYRS) _High Tyrosine SOP. Note: in the data most compounds retested in dose-response had high values. The format is functional. As to conditions: 30 µM.

For experiment [8], the target named is T4, Tyrosyl-tRNA synthetase, putative (Trypanosoma cruzi (strain CL Brener)). The experiment is described as follows: Trypanosoma cruzi tyrosyl tRNA synthetase (TcYRS) SOP. The format is functional. To be noted: 30 µM.
Experiment [9] deals with Chromo domain-containing protein 1 (Saccharomyces cerevisiae (strain ATCC 204508 / S288c) (Baker's yeast)) (UniProt P32657). The experiment is described as follows: ScCHD-1 Enzyme Inhibition Assay. Note: in the data most compounds retested in dose-response had high values. The format is functional. To be noted: 30 µM.

For some of these results: Potency and affinity values are given separately.

Chain of Protein translocase subunit SecA (Escherichia coli (strain K12)) (P10408 whole entry): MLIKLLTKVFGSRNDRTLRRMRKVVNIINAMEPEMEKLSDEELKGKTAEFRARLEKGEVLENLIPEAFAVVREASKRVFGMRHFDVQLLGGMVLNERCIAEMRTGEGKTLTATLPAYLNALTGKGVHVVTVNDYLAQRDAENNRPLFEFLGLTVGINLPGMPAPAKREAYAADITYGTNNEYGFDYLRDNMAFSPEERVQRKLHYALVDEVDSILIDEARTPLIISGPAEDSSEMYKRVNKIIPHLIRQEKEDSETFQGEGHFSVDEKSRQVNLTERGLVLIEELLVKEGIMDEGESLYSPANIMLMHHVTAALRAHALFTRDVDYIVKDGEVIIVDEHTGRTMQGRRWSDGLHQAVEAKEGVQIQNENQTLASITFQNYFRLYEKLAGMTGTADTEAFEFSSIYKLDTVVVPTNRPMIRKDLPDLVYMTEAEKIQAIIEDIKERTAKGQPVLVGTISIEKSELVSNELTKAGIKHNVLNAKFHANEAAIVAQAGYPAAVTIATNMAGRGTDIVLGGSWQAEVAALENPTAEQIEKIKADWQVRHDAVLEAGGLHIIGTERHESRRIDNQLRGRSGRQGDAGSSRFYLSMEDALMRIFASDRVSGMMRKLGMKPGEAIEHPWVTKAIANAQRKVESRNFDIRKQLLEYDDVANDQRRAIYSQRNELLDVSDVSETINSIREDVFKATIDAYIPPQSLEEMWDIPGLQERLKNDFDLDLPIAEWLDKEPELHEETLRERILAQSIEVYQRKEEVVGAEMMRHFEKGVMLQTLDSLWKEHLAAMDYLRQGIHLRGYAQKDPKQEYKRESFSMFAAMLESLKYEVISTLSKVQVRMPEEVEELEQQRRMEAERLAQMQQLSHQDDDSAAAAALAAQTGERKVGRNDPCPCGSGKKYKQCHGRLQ
Chain of Sialic acid-binding Ig-like lectin 9 (Homo sapiens) (Q9Y336 whole entry): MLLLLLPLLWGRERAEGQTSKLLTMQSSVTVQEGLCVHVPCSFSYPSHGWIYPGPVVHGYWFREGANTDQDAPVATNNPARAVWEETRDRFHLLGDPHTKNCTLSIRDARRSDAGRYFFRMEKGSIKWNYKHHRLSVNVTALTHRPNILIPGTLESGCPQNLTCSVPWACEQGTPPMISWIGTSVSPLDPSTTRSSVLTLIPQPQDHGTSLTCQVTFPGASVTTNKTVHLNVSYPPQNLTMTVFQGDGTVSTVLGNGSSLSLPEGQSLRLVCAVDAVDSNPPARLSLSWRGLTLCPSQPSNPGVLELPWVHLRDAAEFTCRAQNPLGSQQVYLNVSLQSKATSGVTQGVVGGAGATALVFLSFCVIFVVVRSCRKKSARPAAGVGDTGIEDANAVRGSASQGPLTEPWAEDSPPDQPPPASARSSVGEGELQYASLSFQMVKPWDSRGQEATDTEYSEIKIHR
Chain of Chromo domain-containing protein 1 (Saccharomyces cerevisiae (strain ATCC 204508 / S288c) (Baker's yeast)) (P32657 whole entry, the tested form may be a part): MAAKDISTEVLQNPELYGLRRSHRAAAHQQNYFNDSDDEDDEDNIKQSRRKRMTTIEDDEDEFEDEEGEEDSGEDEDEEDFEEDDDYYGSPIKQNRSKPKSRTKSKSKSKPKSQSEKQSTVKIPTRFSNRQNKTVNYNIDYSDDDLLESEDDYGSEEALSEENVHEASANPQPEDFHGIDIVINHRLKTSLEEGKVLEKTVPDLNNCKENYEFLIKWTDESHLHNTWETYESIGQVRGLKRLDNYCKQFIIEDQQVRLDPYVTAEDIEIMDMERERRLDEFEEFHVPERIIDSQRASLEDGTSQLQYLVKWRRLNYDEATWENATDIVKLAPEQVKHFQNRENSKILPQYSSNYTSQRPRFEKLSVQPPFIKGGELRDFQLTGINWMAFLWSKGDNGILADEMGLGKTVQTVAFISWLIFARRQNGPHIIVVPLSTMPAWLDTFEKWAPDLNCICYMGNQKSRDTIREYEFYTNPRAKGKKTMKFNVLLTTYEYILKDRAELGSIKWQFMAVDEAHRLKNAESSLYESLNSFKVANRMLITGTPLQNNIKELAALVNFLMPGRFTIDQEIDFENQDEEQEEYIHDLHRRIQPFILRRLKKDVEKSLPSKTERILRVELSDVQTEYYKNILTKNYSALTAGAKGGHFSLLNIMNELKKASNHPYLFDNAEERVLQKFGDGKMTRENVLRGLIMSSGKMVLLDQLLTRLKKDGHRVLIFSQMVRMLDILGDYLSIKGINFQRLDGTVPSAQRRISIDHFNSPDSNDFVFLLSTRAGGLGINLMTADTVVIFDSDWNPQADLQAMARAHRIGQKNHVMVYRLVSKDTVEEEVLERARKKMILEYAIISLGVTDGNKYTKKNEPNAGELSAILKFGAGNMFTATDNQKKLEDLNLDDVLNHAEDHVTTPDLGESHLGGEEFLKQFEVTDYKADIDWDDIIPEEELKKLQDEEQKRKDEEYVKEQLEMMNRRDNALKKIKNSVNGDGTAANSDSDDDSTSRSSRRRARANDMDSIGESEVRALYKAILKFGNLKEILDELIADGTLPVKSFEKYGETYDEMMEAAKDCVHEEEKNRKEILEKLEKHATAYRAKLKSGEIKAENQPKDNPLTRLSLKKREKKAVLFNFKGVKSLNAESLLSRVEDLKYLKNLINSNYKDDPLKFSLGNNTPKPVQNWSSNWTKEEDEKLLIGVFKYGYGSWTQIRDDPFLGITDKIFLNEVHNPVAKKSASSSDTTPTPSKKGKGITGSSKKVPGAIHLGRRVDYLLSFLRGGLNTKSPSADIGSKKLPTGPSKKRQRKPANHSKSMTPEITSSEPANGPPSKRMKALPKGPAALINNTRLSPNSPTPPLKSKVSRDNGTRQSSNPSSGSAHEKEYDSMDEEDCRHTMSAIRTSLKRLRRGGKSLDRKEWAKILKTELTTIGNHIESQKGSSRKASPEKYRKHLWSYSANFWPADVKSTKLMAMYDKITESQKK

Turning to `O=C(CCCc1ccc(F)cc1)N1C[C@@H](CN2CCOCC2)[C@@H](CO)C1`, the Percent Effect was -3.25% in experiment [1]; 8.22% in [2]; -1.01% in [3]; -3.8% in [4]; -1.57% with Trypanosoma cruzi; 1.82% in [5]. Further, the Percent Effect in experiment [6] was 13.7%; in the experiment filed under Homo sapiens it was -3.47%; in experiment [7], 7.53%; in experiment [8], 12.5%; in experiment [9], -5.62%.

Consider `CCCNC(=O)c1sccc1N(C)S(=O)(=O)c1ccc(Cl)cc1`, for which the Percent Effect in experiment [1] is 1.13%; in experiment [2], 7.89%; in experiment [3], -1.42%; in experiment [4], -7.73%; in the experiment on Trypanosoma cruzi it was -8.67%; in [5] it was 9.47%. Besides, the Percent Effect is 13.3% in experiment [6]; 38.4% in the experiment listed under Homo sapiens; -4.25% in [7]; -2.6% in experiment [8]; -1.51% in [9].

In the case of `CC(C)NC(=O)COc1nc(C(C)C)no1`, the Percent Effect in [1] is -4.66%; in experiment [2], -2.7%; in [3], -12.4%; in experiment [4], 41.5%; in the experiment with Trypanosoma cruzi, 9.07%; in experiment [5], 16.2%. Also, the Percent Effect is 4.48% in experiment [6]; 6.57% in the experiment filed under Homo sapiens; -0.529% in experiment [7]; 9.76% in experiment [8]; -4.43% in [9].

On to `Cc1nc(CN2C(=O)COC3(CCN(Cc4ccco4)CC3)C2C)cs1` (stereo not drawn), for which the Percent Effect in [1] was -3.92%; in experiment [2], 2.74%; in [3], 3.27%; in [4], 2.66%; with Trypanosoma cruzi it was -3.37%; in [5], -3.19%. The Percent Effect in experiment [6] is 15.8%; in the experiment listed under Homo sapiens, 2.79%; in experiment [7], 3.12%; in experiment [8], 6.17%; in experiment [9], -2.61%.

Regarding `Fc1cccc(N2CCCC3(CN(Cc4ccncc4)CCO3)C2)c1` (stereo not drawn), the Percent Effect in experiment [1] is -2.7%; in [2], 5.33%; in experiment [3] it was 13.4%; in experiment [4], 2.73%; with Trypanosoma cruzi it was -6.5%; in experiment [5], 6.29%. Besides, the Percent Effect was 8.02% in [6]; 29.6% in the experiment listed under Homo sapiens; 6.38% in experiment [7]; 11.5% in experiment [8]; -3.18% in experiment [9].

`COc1ccc(OC)c(C2C3=C(COC3=O)Nc3[nH]nc(C)c32)c1` (stereo not drawn): the Percent Effect in experiment [1] was -1.85%; in [2], 17.3%; in experiment [3], 0.267%; in [4], -8.04%; in the experiment on Trypanosoma cruzi, 5.11%; in experiment [5], 17.1%. For the same compound, the Percent Effect is 3.33% in [6]; 7.65% in the experiment listed under Homo sapiens; 4.23% in experiment [7]; 10.3% in experiment [8]; -11.1% in [9].

`O=C(CCc1c[nH]cn1)N1CC[C@@H](c2ccc3ccccc3c2)[C@H](O)C1`: the Percent Effect in [1] is -5.41%; in experiment [2] it was 10.7%; in [3] it was -4.75%; in [4], 24.9%; with Trypanosoma cruzi, 5.16%; in experiment [5], 8.85%. For the same compound, the Percent Effect was 9.77% in experiment [6]; 15.3% in the experiment filed under Homo sapiens; 7.1% in experiment [7]; 13.6% in experiment [8]; 106% in [9].

For `COCCN(C)C(=O)c1ccc(OC)cc1O`, the Percent Effect was -7.04% in [1]; 0% in experiment [2]; 0.346% in experiment [3]; 2.75% in [4]; -4.17% in the experiment on Trypanosoma cruzi; 2.4% in experiment [5]. Moreover, the Percent Effect in [6] is 18.2%; in the experiment filed under Homo sapiens it was 8.7%; in [7] it was 4.17%; in [8], 8.64%; in experiment [9] it was 3.68%.
